Shown are actives, neighbours in structure and some others; about 2.2% of the full set was active somewhere.
FUS suppressor: rescues growth of FUS-expressing yeast. 0.24% of 390,000 active. AID 1347120. Potency, µM (highest dose often 76.6 µM), usual class: activators. S. cerevisiae FUS-expressing, growth rescue, OD600, 24 h; further: nearly all actives have a fitted effect of over 55% in size
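Cultures pregrown in 2.5% raffinose medium are shifted to minimal medium containing 2% galactose to express toxic FUS. Compounds are tested at several concentrations. After 24hr at 30C, growth is quantified at 600 nm absorbance.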
aSyn yeast inh: rescues yeast growth from alpha-synuclein toxicity; 0.14% of 370,000 active; Yeast expressing alpha-synuclein, growth rescue, BacTiter-Glo, 24 h; Potency, µM (highest dose often 46.1 µM), most hits filed as activators; further: nearly all actives have a fitted effect of over 65% in size
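Galactose-induced alpha-syn yeast (OD600=0.02, raffinose-pregrown) + pinned cpd, 24 hr, 30 deg C; growth by BacTiter-Glo luminescence. Growth restoration scores as activation.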
Mito fusion act: blocks mitochondrial division or promotes mitochondrial fusion. S. cerevisiae fusion-defective mutant growth rescue, CellTiterGlo 48 h. Potency, µM (top dose mostly 46.1 µM), usual class: activators. 0.23% of 320,000 active. AID 485298; further: nearly all actives have a fitted effect of over 45% in size
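Growth-rescue viability read-out: after 48 h at the non-permissive 37C in glycerol/ethanol YPEG, yeast mitochondrial fusion mutants are measured by CellTiterGlo luminescence; compounds (23 nl pinned per well) restoring growth score as division inhibitors or fusion activators.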
TDP-43 yeast inh: TDP-43 toxicity inhibition in yeast; TDP-43 expressing yeast growth rescue, BacTiter-Glo, 24 h; Potency, µM (titrated, usually from 46.1 µM), actives largely listed as activators; 1.8% of 410,000 active; AID 652104; further: nearly all actives have a fitted effect of over 50% in size
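Luminescence from BacTiter-Glo reports growth of TDP-43-expressing yeast after 24 hr at 30 deg C with compound. Cells were raffinose-pregrown to mid-log, then seeded in galactose medium at OD600=0.02.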
ERG-DNA inh: inhibitors of human ERG Ets domain-DNA interaction; AID 624246; Potency, µM (series often up to 76.9 µM), hits mostly inhibitors; fluorescence polarization, His-ERG Ets domain / labelled DNA; 0.028% of 370,000 active; active means well fitted inhibition curve with a large enough effect in the polarisation, with a control signal flat; inconclusive means small, poorly fitted or top-dose-only effect, or effect the other way, or a change in a side signal; inactive means no such curve, though single readings can be large or run the other way; the % refers to the polarisation;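 further: polarization taken with two DNA probes labelled with fluorescein and Texas red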
Target sequence (P11308 whole entry, looked up, the tested form may be a part): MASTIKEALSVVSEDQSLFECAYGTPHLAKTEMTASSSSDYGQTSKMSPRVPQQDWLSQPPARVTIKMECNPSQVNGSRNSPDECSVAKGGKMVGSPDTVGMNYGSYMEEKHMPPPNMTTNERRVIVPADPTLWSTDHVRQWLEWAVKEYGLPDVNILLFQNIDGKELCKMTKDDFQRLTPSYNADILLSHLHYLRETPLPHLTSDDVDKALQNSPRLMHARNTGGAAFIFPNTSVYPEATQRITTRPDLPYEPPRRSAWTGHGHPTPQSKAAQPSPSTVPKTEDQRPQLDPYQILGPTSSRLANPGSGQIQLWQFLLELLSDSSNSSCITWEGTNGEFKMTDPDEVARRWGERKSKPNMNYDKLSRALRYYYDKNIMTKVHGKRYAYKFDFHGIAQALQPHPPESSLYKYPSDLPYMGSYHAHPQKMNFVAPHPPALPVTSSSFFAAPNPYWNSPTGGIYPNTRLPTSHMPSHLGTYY
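His-tagged ERG Ets domain (1 uM in the protein solution; 300mM KCl, 50mM Tris-HCl, 1mM EDTA, 1mM DTT, pH 7.5) received compound, then a probe mix of 5 nM fluorescein-DNA and 100nM Texas-615-DNA. Fluorescence polarization was read for both dyes.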
Abeta yeast res: A-beta toxicity reversal in yeast. Potency, µM (highest dose often 46.1 µM), usual class: activators. 0.063% of 410,000 active. yeast expressing A-beta42, growth rescue, OD600, 48 h; response scale: 0% DMSO, 100% iron-clioquinol control. AID 1347071; further: nearly all actives have a fitted effect of over 55% in size
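Yeast A-beta toxicity model in growth medium with pinned compounds, 48 h at 30 C; growth read as absorbance at 600 nm. Normalized to FeCl3/clioquinol equimolar mix (positive) and DMSO (negative).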
Large screens that a line does not name were inactive. Unless noted, the call rests on the fitted dose curve; in most records, active means well fitted curve in the direction sought with a large enough effect; inconclusive means small, poorly fitted or top-dose-only effect, or another doubt; inactive means no such curve, though single readings can be large; an effect the other way counts as inactive or inconclusive.

Cc1ccc(C(=O)Nc2cccc(NC(=O)c3ccc(C)o3)n2)o1	TDP-43 yeast inh 7.94µM
COc1cccc(C2CC(c3c(-c4ccccc4)c4cc(Cl)ccc4[nH]c3=O)=NN2S(C)(=O)=O)c1OC (centres undefined)	FUS suppressor 35µM
CCOc1ccc(OC(=O)c2cccnc2)cc1	TDP-43 yeast inh 16µM
CCOc1ccc(-n2c(C)cc(C(=O)CCl)c2C)cc1	TDP-43 yeast inh 8.9µM
O=C(Cn1ccc2cc(S(=O)(=O)N3CCCCC3)ccc21)NCCc1ccc(Cl)cc1	none (no result: aSyn yeast inh, Mito fusion act)
Cc1cc(N)c2ccccc2[n+]1CCCCCCCCCC[n+]1c(C)cc(N)c2ccccc21	Mito fusion act 2.6µM (no result: FUS suppressor, TDP-43 yeast inh, ERG-DNA inh, Abeta yeast res)
CCOC(=O)c1c(N)sc2c1CCC1C(=O)N(C3CCCCC3)C(=O)C21 (centres undefined)	FUS suppressor 28µM
CCc1nnc(NC(=O)CCC(=O)Nc2ccccc2)s1	none
O=C(Nc1nccs1)C1CCN(S(=O)(=O)c2ccc(F)cc2)CC1	none
Cc1cccc(-n2c(C)cc(C(=O)C(=O)Nc3nncs3)c2C)c1	TDP-43 yeast inh inconclusive (no result: aSyn yeast inh, Mito fusion act)
O=C1CCc2cc(NS(=O)(=O)c3ccc(Br)cc3)cc3c2N1CC3	aSyn yeast inh 3.2µM
COC(=O)C1CN(Cc2cn(Cc3ccc(C)cc3)nn2)CCS(=O)(=O)N1Cc1ccc(F)cc1 (centres undefined)	none (no result: aSyn yeast inh, Mito fusion act, TDP-43 yeast inh, ERG-DNA inh, Abeta yeast res)
CCOC(=O)c1cc(=O)c2ccc(OCC(=O)Nc3ccccc3)cc2o1	none
Cc1cc(C)c(NC(=O)CN(C)S(=O)(=O)c2ccc3c(c2)c(=O)n(C)c(=O)n3C)c(C)c1	none (no result: aSyn yeast inh, Mito fusion act)
NC(=S)NN=Cc1nccc2ccccc12	aSyn yeast inh 20µM, Abeta yeast res inconclusive (no result: Mito fusion act)
N/C(=N\OC(=O)c1ccc(Cl)c([N+](=O)[O-])c1)c1ccccn1	TDP-43 yeast inh 15.8µM
COc1ccccc1-c1c(C#N)c(N)nc2c1CCc1ccccc1-2	FUS suppressor inconclusive, Mito fusion act inconclusive, TDP-43 yeast inh 20µM
CCc1nc2ccc(C(=O)Nc3cc(-c4ccccc4)ccc3OC)cn2c1N(CC)Cc1cccc(Br)c1	FUS suppressor inconclusive, TDP-43 yeast inh 16µM (no result: Mito fusion act, ERG-DNA inh)
O=C(Oc1ccc(/C=N/O)cc1)c1ccccc1	TDP-43 yeast inh 11µM
O=C(Oc1ccc(/C=N/Nc2ccccc2)cc1)c1ccccc1	none
COc1ccc(Nc2cnn(-c3nc4ccccc4s3)c(=O)c2Cl)cc1	TDP-43 yeast inh 8.9µM (no result: FUS suppressor)
Cn1ncc(SCc2ccccc2)c(Cl)c1=O	TDP-43 yeast inh 20µM
N/C(=N\OC(=O)c1ccc(Cl)c(Cl)c1)c1ccccn1	none
COc1ccc(-c2nc(-c3ccccc3)c(-c3cc([N+](=O)[O-])ccc3C)[nH]2)cc1OC	none
CCOC(=O)CC(=O)CSc1nc(C)cc(C)c1C#N	none
CCCN(CC1CC1)C(=O)c1oc(=O)c2ccccc2c1-c1ccc(C)cc1	none (no result: aSyn yeast inh, Mito fusion act, TDP-43 yeast inh, ERG-DNA inh, Abeta yeast res)
CCOC(=O)/C=C/C(=O)Nc1ccc(Oc2ccccc2)cc1	TDP-43 yeast inh 18µM
O=C1c2ccccc2S(=O)(=O)c2cc(C(=O)N3CCN(c4ccc(Cl)cn4)CC3)ccc21	TDP-43 yeast inh 20µM (no result: Mito fusion act)
CC1(C(=O)Nc2cccc3c2CCCC3)CCN1C(=O)c1cccc(F)c1 (centres undefined)	TDP-43 yeast inh 28µM (no result: Mito fusion act, ERG-DNA inh)
Cc1ccc(C)c(S(=O)(=O)c2c(C)cc(C)nc2Cl)c1	TDP-43 yeast inh 11µM
COc1ccc2nc(NC(C)=O)sc2c1	none
CCOc1cc2sc(N3CCC(C(=O)Nc4ccc(C(C)C)cc4)CC3)nc2cc1Br	none (no result: Mito fusion act)
COc1ccc(Nc2nc(N)nc(CSC(=S)N3CCCCC3)n2)cc1	none
O=[N+]([O-])c1cccc(C(=Nc2ccccc2)NO)c1	none
CCCNC(=O)CSc1nc2nc(C)c(Cc3ccccc3Cl)c(C)n2n1	none (no result: aSyn yeast inh, Mito fusion act)
O=C(O)c1nn(CCOc2ccc(Br)cc2)c(=O)c2ccccc12	TDP-43 yeast inh 13µM
Cc1cc(C(=O)C(=O)Nc2nncs2)c(C)n1-c1ccc(Cl)cc1	TDP-43 yeast inh 11µM (no result: aSyn yeast inh, Mito fusion act)
O=C(CCCOc1ccc(Cl)cc1Cl)NC(Cc1ccccc1)C(=O)O (centres undefined)	none (no result: FUS suppressor, Mito fusion act)
